Reference: PubChem BioAssay (NCI)
About 79,000 compounds went through this panel and 15% of them were active in at least one assay; those are over-represented in the sample as a whole. Values without a mark were called inactive. Activity calls are given as the source filed them. No stated cut-off is given here; in the data, active means growth inhibition above about 70%; inactive means the rest.

Assay: NCI Yeast Anticancer Drug Screen. Data for the rad52 strain (AID 147);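 further: 0% = growth of vehicle-treated control cultures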
Settings: S. cerevisiae rad52 mutant growth inhibition, stronger effect = higher value
Experimental: Growth inhibition of yeast strains with defined genetic alterations is measured as a screen for potential anti-cancer activity. Selected strains with alterations in DNA damage repair or cell cycle control were exposed to compounds and growth inhibition was measured relative to vehicle treated controls. The strain used in this assay is rad52

| SMILES | growth inhibition (at 1.2 µM) [%] | growth inhibition (at 3.7 µM) | growth inhibition (at 11.0 µM) | growth inhibition (at 33.0 µM) | growth inhibition (at 100.0 µM) |
| --- | --- | --- | --- | --- | --- |
| O=C(/C=C/c1cccc2ccccc12)c1ccc(Cl)cc1 | 7 | 7% | 7% | -4% | -13% |
| CCN1/C(=C/c2ccc3ccccc3[n+]2CC)C=Cc2ccccc21 | -19 | -14% | 87% (active) | 98% (active) | 98% (active) |
| S=c1cn[nH]c2ccc(Br)cc12 | -1 | 8% | 10% | 52% | 74% (active) |
| O=C(/C=N/O)Nc1cc(Cl)c(Cl)cc1Cl | -45 | -47% | -40% | -1% | 62% |
| CC(C)(O)c1ccccc1C(c1ccccc1)c1ccccc1 | 0 | -3% | 9% | 3% | 8% |
| NP1(Oc2ccc(F)cc2)=NP(N)(Oc2ccc(F)cc2)=NP(Oc2ccc(F)cc2)(Oc2ccc(F)cc2)=N1 (stereo not given) | -1 | 7% | 74% (active) | 71% (active) | 96% (active) |
| COC(=O)c1n[nH]c(C)c1N=NN(C)CCC#N | 46 | 91% (active) | 97% (active) | 98% (active) | 99% (active) |
| CO[C@@]12[C@H](COC(N)=O)C3=C(C(=O)C(C)=C(N)C3=O)N1C[C@@H]1N[C@@H]12 | 7 | 19% | 55% | 83% (active) | 92% (active) |
